The values that follow come from PubChem BioAssay (Tox21).

Records with an inconclusive call do not appear. Entries that show only a call come without a potency. Activity calls are given as the source filed them. Calls follow the shape of the full dose curve.

Muscarinic acetylcholine receptor M1 (Homo sapiens), sequence (P11229 whole entry, looked up): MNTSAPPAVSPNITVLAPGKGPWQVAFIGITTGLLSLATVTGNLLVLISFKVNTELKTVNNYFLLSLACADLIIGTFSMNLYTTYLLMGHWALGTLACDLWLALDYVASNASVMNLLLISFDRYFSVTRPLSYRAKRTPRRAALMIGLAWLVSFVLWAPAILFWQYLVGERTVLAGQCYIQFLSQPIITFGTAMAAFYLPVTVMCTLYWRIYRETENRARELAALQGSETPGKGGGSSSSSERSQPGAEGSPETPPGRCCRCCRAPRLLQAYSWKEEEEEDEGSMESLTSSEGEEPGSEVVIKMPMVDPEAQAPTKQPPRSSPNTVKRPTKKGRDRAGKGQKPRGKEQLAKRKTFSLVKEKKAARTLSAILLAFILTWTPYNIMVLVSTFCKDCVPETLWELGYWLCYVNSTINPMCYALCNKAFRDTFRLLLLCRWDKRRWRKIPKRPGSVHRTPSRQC

For one assay, the target named is Muscarinic acetylcholine receptor M1 (Homo sapiens) (UniProt P11229). The assay can be described thus: Cholinergic receptor muscarinic 1 (CHRM1) small molecule agonists, cell-based qHTS assay (AID 1963589). Also: nearly all actives have a fitted effect of over 35% in size. As to conditions: CHRM1-CHO cells, agonist mode, calcium flux fluorescence; series mostly up to 76.8 µM; activation: at the top concentration. In short, it runs like this:
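Stable CHRM1-CHO cells (human receptor) were incubated 18 h, dye-loaded for 1 h at 37 C and exposed to test compounds for agonist activity, with calcium-dependent fluorescence followed kinetically.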
For orientation: In qHTS, concentration-response curves come from the screen itself.
In the case of `CC(=O)CC(C)(C)O`, the Potency entry was “inactive”.

`CC(=O)OC/C=C(C)/C=C/C=C(C)/C=C/C1=C(C)CCCC1(C)C`: the Potency result was “inactive”.

In the case of `CCCCCCCCCCN`, the Potency entry is “inactive”.

Regarding `CCCCN(CCCC)CCCC`, the Potency entry is “inactive”.

For `CCCCCCC(C)O` (centres undefined), the Potency entry was “inactive”.

Regarding `O=[Se](O)O`, the Potency result is “inactive”.

Consider `Cc1ccc(S(=O)(=O)NCl)cc1`, for which the Potency result is “inactive”.

Consider `CCC(C)C=O` (centres undefined), for which the Potency result was “inactive”.

With `CC(C)[N+](C)(CCOC(=O)C1c2ccccc2Oc2ccccc21)C(C)C`, the Potency entry was “inactive”.

For the molecule `CCCCC/C=C\C/C=C\CCCCCCCC(=O)O`, the Potency result is “inactive”.

As to `CCCc1c(OCCCCc2nn[nH]n2)ccc(C(C)=O)c1O`, the Potency entry is “inactive”.

As to `CC(=O)c1ccc(O)cc1`, the Potency result is “inactive”.

With `CC(C)CC(C)CC(O)CC(C)C` (centres undefined), the Potency result was “inactive”.

As to `CC(=O)Nc1ccc(C(=O)O)cc1`, the Potency entry is “inactive”.

Consider `C=CCNC(N)=S`, for which the Potency result was “inactive”.

For `CC(=O)Nc1ccc(C(=O)CCl)cc1`, the Potency entry was “inactive”.

In the case of `O=C(O)CN(CC(=O)O)CC(=O)O`, the Potency result is “inactive”.

Consider `O=CCCCC=O`, for which the Potency entry is “inactive”.

System in the next assay: not listed separately
Nature of the assay: cAMP Responsive Elements (CRE) small molecule agonists, cell-based qHTS assay (AID 1963590). As to conditions: CRE-bla HEK293T, beta-lactamase FRET ratio, 3 h; series mostly up to 92.4 µM; activation: at the top concentration. In outline: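 FRET-based beta-lactamase readout (LiveBLAzer B/G, 2 h RT) quantified CRE activation in HEK 293T CRE-bla cells after 3 h treatment with DMSO-dissolved compounds.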
For `COC(=O)c1ccc(O)cc1`, the Potency entry is “inactive”.

For the molecule `CC(=O)CC(C)(C)O`, the Potency result is “inactive”.

Regarding `O=c1[nH]cc(F)c(=O)[nH]1`, the Potency entry was “inactive”.

With `CC(=O)OC/C=C(C)/C=C/C=C(C)/C=C/C1=C(C)CCCC1(C)C`, the “activation” value is 0.333% [at 42.5 µM] (inactive).

Consider `CCCCCCCCCCN`, for which the Potency entry is “inactive”.

In the case of `C[C@H]1C[C@H]2[C@@H]3CCC4=CC(=O)C=C[C@]4(C)[C@@]3(F)[C@@H](O)C[C@]2(C)[C@@]1(O)C(=O)CO`, the Potency result was “inactive”.

As for `CCCCN(CCCC)CCCC`, the “activation” value was -1.67% (inactive).

Regarding `CCCCCCC(C)O` (centres undefined), the Potency entry is “inactive”.

With `Cc1ccc(S(=O)(=O)NCl)cc1`, the Potency entry is “inactive”.

On to `CCC(C)C=O` (centres undefined), for which the “activation” value was -0.0277% (inactive).

As for `CC(C)[N+](C)(CCOC(=O)C1c2ccccc2Oc2ccccc21)C(C)C`, the Potency entry is “inactive”.

Take `Cn1c(=O)c2[nH]cnc2n(C)c1=O`: the Potency result is “inactive”.

Take `CC(=O)c1ccc(O)cc1`: the Potency entry was “inactive”.

With `NC(=O)c1ccccc1O`, the Potency entry was “inactive”.

In the case of `CC(C)CC(C)CC(O)CC(C)C` (centres undefined), the Potency entry was “inactive”.

For the molecule `C[C@]12CCC(=O)C=C1CC[C@@H]1[C@@H]2C(=O)C[C@@]2(C)[C@H]1CC[C@]2(O)C(=O)CO`, the Potency entry is “inactive”.

With `CC(=O)Nc1ccc(C(=O)O)cc1`, the Potency entry was “inactive”.

For `C[C@H]1C[C@@H]2[C@H]([C@@H](O)C[C@@]3(C)[C@H]2CC[C@]3(O)C(=O)CO)[C@@]2(C)C=CC(=O)C=C12`, the Potency entry is “inactive”.

For the molecule `C=CCNC(N)=S`, the “activation” value is 0.234% [at 42.5 µM] (inactive).

For the molecule `CCOC(N)=O`, the Potency result was “inactive”.

For the molecule `O=C(O)CN(CC(=O)O)CC(=O)O`, the Potency entry was “inactive”.

Consider `CN1C(C(=O)Nc2ccccn2)=C(O)c2ccccc2S1(=O)=O`, for which the Potency entry was “inactive”.

As to `O=CCCCC=O`, the Potency entry is “inactive”.

Take `COCCc1ccc(OCC(O)CNC(C)C)cc1` (centres undefined): the Potency result is “inactive”.

For the molecule `CCN(CC)CCOC(=O)c1ccc(N)cc1`, the Potency result is “inactive”.

For `O=c1c(-c2ccc(O)cc2)coc2cc(O)cc(O)c12`, the “activation” value is 10.4% [at 42.5 µM] (inactive).
